The list is not random: actives were taken first. Their share in the collection is about 19%.
DT40 TDP1 no CPT – qHTS for Inhibitors of human tyrosyl-DNA phosphodiesterase 1 (TDP1): qHTS in cells in absence of CPT; DT40 Tdp1-/- hTDP1 cells, no CPT, ATP luminescence, 48 h; Potency, µM (highest dose often 46.2 µM), for the others: top-dose activity change, negative = growth inhibition, most hits filed as inhibitors; actives 15% (n = 420,000); AID 686978, 2013; note: potency is the fitted concentration of half-maximal effect; nearly all actives have a fitted effect of over 55% in size
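Growth of hTDP1-complemented DT40 Tdp1-knockout cells is measured by ATP luminescence after at least 48 hr compound exposure at 37 °C, with DMSO substituting for the 20 nM CPT used in the parallel screen.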
ELG1 repair inh – qHTS screen for small molecules that inhibit ELG1-dependent DNA repair in human embryonic kidney (HEK293T) cells expressing luciferase-tagged ELG1 | actives 2.3% (n = 330,000) | HEK293T ELG1-luciferase reporter, luminescence, 16 h; DNA damage induced by 5-fluorouridine | Potency, µM (top dose mostly 46.1 µM), for the others: top-dose activity change, negative = inhibition, hits mostly inhibitors | AID 504467, 2011; note: potency is the fitted concentration of half-maximal effect; nearly all actives have a fitted effect of over 55% in size
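Reporter activity after DNA damage by 5-fluorouridine is monitored. Compound-treated cells incubate 16 hr at 37 °C, then ONE-Glo is added for 30 min before luminescence reading.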
Giardia kill – Small Molecules that selectively kill Giardia lamblia: qHTS. actives 0.15% (n = 340,000). activity change, % at 7.66 µM, hits read low. Giardia lamblia trophozoite viability; in the data active = activity change below about -80%; inconclusive = between about -30% and that limit;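 note: parasites exposed to compound for two days anaerobically before the ATP read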
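Media and compound were dispensed first, then trophozoites at 100 cells/well; plates sat 48 hrs at 37 deg C without oxygen before ATP luminescence reagent was added and read after 15-30 min at room temperature.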
IL1B secr inh – qHTS for Inhibitors of Inflammasome Signaling: IL-1-beta AlphaLISA Primary Screen; THP-1 LPS/ATP IL-1B secretion, AlphaLISA, 16 h; stronger effect = lower value; activity change, % at 57.5 µM; actives 4.7% (n = 360,000); in the data active = activity change below about -50%; inconclusive = mostly about -30% to -49%
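THP-1 cells pretreated 1 hr with compounds (up to 57.5 uM final), then stimulated with LPS (250 ng/mL final) plus ATP (1.25 mM final); secreted IL-1B measured by AlphaLISA after 16 hr, decreased signal indicating inhibition.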
TDP1 cell CPT – qHTS for Inhibitors of human tyrosyl-DNA phosphodiesterase 1 (TDP1): qHTS in cells in presence of CPT; AID 686979, 2013; actives 12% (n = 420,000); Potency, µM (doses to about 46.2 µM), for the others: at the top dose activity change, negative = growth inhibition, most hits filed as inhibitors; chicken DT40 Tdp1-/-;hTDP1 cells + 20 nM CPT, ATP luminescence, 48 h; note: potency is the fitted concentration of half-maximal effect; nearly all actives have a fitted effect of over 55% in size
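Cell growth measured by CellTiter-Glo luminescence after a minimum 48 h, 37 C compound exposure with 20 nM CPT in Tdp1-knockout DT40 cells stably expressing hTDP1, seeded 400/well; qHTS titration format.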
TDP1 block – qHTS Assay for Inhibitors of Tyrosyl-DNA Phosphodiesterase (TDP1). Tyrosyl-DNA phosphodiesterase 1 (Homo sapiens), Q9NUW8. recombinant TDP1, AlphaScreen DNA substrate cleavage. Potency, µM (series often up to 130 µM), inactives show top-dose activity change, negative = inhibition, usual class: inhibitors. actives 0.28% (n = 350,000); note: potency is the fitted concentration of half-maximal effect; nearly all actives have a fitted effect of over 40% in size
Target sequence (Q9NUW8 whole entry, looked up): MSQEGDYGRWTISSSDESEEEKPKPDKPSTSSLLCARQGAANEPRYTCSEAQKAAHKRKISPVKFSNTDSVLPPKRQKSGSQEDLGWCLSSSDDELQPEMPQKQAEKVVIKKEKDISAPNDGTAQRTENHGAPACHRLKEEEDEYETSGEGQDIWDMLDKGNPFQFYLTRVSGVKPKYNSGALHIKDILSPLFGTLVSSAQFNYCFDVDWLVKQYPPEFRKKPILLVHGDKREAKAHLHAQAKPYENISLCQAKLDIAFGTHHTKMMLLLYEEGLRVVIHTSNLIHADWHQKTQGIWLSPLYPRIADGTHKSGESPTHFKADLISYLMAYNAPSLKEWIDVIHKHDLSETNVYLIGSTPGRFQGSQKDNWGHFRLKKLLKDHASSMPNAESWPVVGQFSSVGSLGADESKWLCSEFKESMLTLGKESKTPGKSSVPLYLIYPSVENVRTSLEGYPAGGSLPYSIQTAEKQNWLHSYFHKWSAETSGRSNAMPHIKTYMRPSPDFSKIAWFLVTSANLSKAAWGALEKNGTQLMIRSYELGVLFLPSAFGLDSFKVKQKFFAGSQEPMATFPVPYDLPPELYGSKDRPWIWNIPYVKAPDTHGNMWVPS
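Steps: enzyme plus compound, 15 min RT; add biotin/phosphotyrosine-FITC oligonucleotide (15 nM final), react 5 min; add donor/acceptor beads (10 ug/ml final), 10 min; read AlphaScreen. Tdp1 at 1 nM final.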
Active calls of the source: *; u = inconclusive; x = no result given; ! = a repeat was not active; [ ] = another dose, or the depositor's remark. Unless noted, calls come from the whole dose curve; as a rule, active = well fitted curve in the direction sought with a large enough effect; inconclusive = small, poorly fitted or top-dose-only effect, or another doubt; inactive = no such curve, though single readings can be large; an effect the other way counts as inactive or inconclusive. % is set by controls: 0 for no effect and ±100 for the full control effect.

SMILES	DT40 TDP1 no CPT	ELG1 repair inh	Giardia kill	IL1B secr inh	TDP1 cell CPT	TDP1 block
c1ccc(-c2cc3c(N4CCN(c5ccccc5)CC4)ncnc3s2)cc1	18.4µM*	u	15.2	-29.7	u	5.1%
Cc1sc2ncnc(N3CCC(C(=O)Nc4ccccc4C(C)(C)C)CC3)c2c1C	13µM*	9.2µM*	-2.4	-8.9	20.6µM*	-3.4%
CCOC(=O)N1CCN(C(=O)C2CCCN(S(=O)(=O)c3ccc(F)cc3)C2)CC1 (stereo not given)	-20.9%	-0.7%	-2.9	-10.4	u	5.1%
O=C(CNC(=O)c1ccccc1)N=Nc1c(O)[nH]c2ccc(Br)cc12	-20.7%	-4.2%	-9.1	48.3	u	0.1%
COc1ccc(C(=O)N/C(=C\c2ccccc2)C(=O)Nc2ccccc2C(=O)O)cc1	10.0%	x	-6.6	-1.0	-2.5%	x
Cc1ccccc1Cn1c(CN2CCC(C(=O)NCc3cccnc3)CC2)cc2ccccc21	u	x	x	x	u	7.4%
CO[C@H]1C[C@@H]2CC[C@@H](C)[C@@](O)(O2)C(=O)C(=O)N2CCCC[C@H]2C(=O)O[C@H]([C@H](C)C[C@@H]2CC[C@@H](OC(=O)C(C)(CO)CO)[C@H](OC)C2)CC(=O)[C@H](C)/C=C(\C)[C@@H](O)[C@@H](OC)C(=O)[C@H](C)C[C@H](C)/C=C/C=C/C=C/1C	-28.7%	x	x	x	-19.9%	x
CCCCOc1ccc([N+](=O)[O-])cc1C(=O)O	-14.7%	-1.0%	26.7	1.5	-13.5%	0.0%
COc1ccc(C(=O)N2CCC3(CCCN(Cc4ccccc4OC)C3)CC2)cc1	-14.5%	x	x	x	-0.4%	x
COc1ccc(C(=O)C2CCCN(C(=O)c3cccnc3OC)C2)c(C)c1 (stereo not given)	u	-16.0%	9.3	44.1	u	2.7%
N/C(=N\OC(=O)CSc1ccccc1)c1ccc([N+](=O)[O-])cc1	-22.8%	u	13.8	-13.0	u	5.5%
CCCC(=O)NC(C)c1nc2ccccc2[nH]1 (stereo not given)	-0.1%	11.6%	18.3	3.5	1.2%	0.0%
COc1ccc(/C=c2/sc3nc(-c4ccccc4)c(-c4ccccc4)n3c2=O)cc1	u	-1.8%	-7.5	-1.7	u	0.6%
CC(C)(C)Nc1ncnc2sc(-c3ccccc3)cc12	23.1µM*	u	7.6	-16.8	25.9µM*	x
C=CCn1c(SCC2CCCCO2)nc2sc(CC)cc2c1=O (stereo not given)	10.7%	u	-0.3	39.3	u	1.2%
O=[N+]([O-])c1ccc(Cl)c(NC2=NCCCCC2)c1	0.7%	12.6%	-15.3	16.5	6.5%	0.3%
CCOC(=O)c1cnc2c(C)cc(Cl)cc2c1N1CCN(C)CC1	u	-7.9%	9.1	-64.5*	u	x
COC(=O)[C@@]12C[C@@H](CC(=O)NCCc3ccccc3OC)C(=O)N(Cc3ccco3)C1=CCC(C)(C)C2	u	x	x	-13.3	u	x
CCS(=O)(=O)c1c([N+](=O)[O-])ncn1C	7.31µM*	26.7%	-22.1	-11.7	5.17µM*	-2.7%
COc1cc(/C=N/Nc2nncn2/N=C/c2ccc(O)c(OC)c2)ccc1O	u	u	9.3	17.0	u	0.0%
CNC(=S)N(CCc1ccc(OC)c(OC)c1)C1CC(=O)N(c2ccccc2)C1=O (stereo not given)	25.9µM*	u	5.8	x	u	x
Cc1ccc(C(=O)N(C)CCOc2ccccc2)cc1S(=O)(=O)N1CCOCC1	u	-1.4%	23.8	0.0	u	1.2%
COc1cccc(C2c3c(-c4ccccc4O)n[nH]c3C(=O)N2CCc2ccc(OC)c(OC)c2)c1 (stereo not given)	18.4µM*	x	x	x	14.6µM*	8.6%
C[C@@H]1CNCCN1S(=O)(=O)c1cccc2cnccc12	29.9µM*	x	x	x	u	4.8%
CCn1cc(C(=O)Nc2ncccc2O)c(=O)c2cc(F)c(N3CCN(C(=O)c4ccco4)CC3)cc21	8.2µM*	u	29.5	-1.3	13µM*	-7.2%
SMILES	DT40 TDP1 no CPT	ELG1 repair inh	Giardia kill	IL1B secr inh	TDP1 cell CPT	TDP1 block
Cc1cc(C)c2ccc(NN)nc2c1O	18.4µM*	-10.3%	-7.9	60.9	u	7.0%
COc1cc(C(=O)NCC(=O)N/N=C/c2ccc(OC(=O)c3ccco3)cc2)cc(OC)c1OC	-21.1%	-5.3%	-8.9	20.8	0.8%	1.3%
Cc1cc(Cl)ccc1OCC(=O)NC1CCCC1	12.6µM*	15.9%	-27.3	-84.9*	11.6µM*	0.0%
COC(=O)c1cccnc1N1CCN(c2ccccc2F)CC1	1.0%	7.2%	15.1	-2.6	1.4%	-5.6%
O=c1[nH]nnc2sc3c(c12)CCCC3	u	13µM*	10.4	28.7	u	-2.5%
N#CC(=NCc1cccnc1)C1=C(O)c2ccccc2C1=O	-15.4%	0.0%	4.6	44.3	-12.0%	11.0%
O=C(/C=C/c1ccc(O)c(O)c1)c1ccccc1O	u	u	9.7	-93.2*	11.6µM*	4.1%
Clc1cccc(Cl)c1C[n+]1cccc2ccccc21	2.06µM*	x	-16.5	-7.2	2.06µM*	x
CCCCNS(=O)(=O)c1ccc(NC(=O)Cc2ccc(OC)cc2)cc1	7.31µM*	u	-16.2	35.6	13µM*	-2.7%
COc1ccc(-c2cc(C#N)nc(Cl)n2)cc1	4.61µM*	5.2%	-6.3	x	4.11µM*	x
Cc1cc(OCc2cc(C(=O)NCCN3CCCCC3CO)no2)cc(C)c1Cl (stereo not given)	u	-8.5%	-5.1	-61.9*	u	0.6%
CCCc1nc2ccc(NC(=O)c3cccs3)cc2c(=O)n1Cc1ccccc1Cl	16.4µM*	u	-7.5	-14.4	u	0.0%
CC(=O)Nc1nc(-c2ccccc2)nc(-c2ccccc2OC(C)=O)n1	18.4µM*	20.6µM*	8.4	-50.2*	u	5.1%
CC(NC(=O)c1ccc2c(c1)N(Cc1cccc(F)c1)C(=O)c1ccccc1S2)c1ccccc1 (stereo not given)	u	x	x	x	-1.0%	4.7%
COc1cccc(C2c3c(ncn(-c4cccc(Cl)c4)c3=N)Oc3ccc4ccccc4c32)c1 (stereo not given)	x	x	x	x	x	6.9%
CCCCCCSc1ccc(-c2nc3cc(C)ccn3c2NC2CCCCC2)cc1	11.6µM*	8.6%	7.3	-70.0*!	18.4µM*	0.9%
Cc1cc2c(cc3c(SCC(=O)Nc4cccc(Cl)c4C)nnc(C)n32)o1	u	x	x	x	u	2.6%
O=C1CC2(CCN(C(=O)c3ccc([N+](=O)[O-])cc3)CC2)Oc2ccccc21	u	u	-17.7	-1.3	u	-8.5%[0.505 µM]

Screens as filed in PubChem BioAssay.
